# Measurements from PubChem BioAssay AID2685 (National Center for Advancing Translational Sciences (NCATS), 2010).
# About 2,100 (0.66%) of roughly 320,000 compounds were called active. Roughly 53% stayed inconclusive and do not appear here. The call rests on the fitted dose curve; in most records, active means well fitted inhibition curve with a large enough effect in the signal ratio, with a control signal flat (not every such curve was filed as active); inconclusive means small, poorly fitted or top-dose-only effect, or effect the other way, or a change in a side signal; inactive means flat fitted curve, though single readings scatter; the % refers to the signal ratio. The sample as a whole holds a higher share of actives than the screen did.
# Assay: qHTS Assay for Lipid Storage Modulators in Drosophila S3 Cells;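 on cell number change: cells counted by Cell Tracker Red CMTPX staining in the red channel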; on lipid storage change, negative = inhibition: on the % scale 0 is the no-effect control and ±100 the full control effect
# Settings: BODIPY lipid droplet fluorescence, 18-24 h, cells fed with added oleic acid; cell number change: measured here: cell count max response; series mostly up to 46.1 µM; lipid storage change, negative = inhibition: at the top concentration
# Procedure, shortened: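 Laser-scanning cytometry quantifies lipid droplet accumulation (500–530 nm total intensity; droplet/cell object ratio) in oleic acid-fed (400 uM added) Drosophila S3 cells treated with a concentration series. 20 uM Triacsin C defined 100% inhibition.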
# Potency means the concentration at half of the fitted maximal effect.
SMILES,"lipid storage change, negative = inhibition",cell number change [%],outcome,Potency
Cc1c(OC(C)C(=O)NCC(O)c2ccccc2)ccc2c3c(c(=O)oc12)CCCC3 (stereo not drawn),,9.43,,29.1 µM (active)
O=C(Cc1ccccc1)NNC1CC(=O)N(c2ccccc2)C1=O (stereo not drawn),10.5% (inactive),0.451,,
O=C(C1CC(=O)N(c2ccc(Cl)cc2)C1)N1CCC(c2nc3ccccc3[nH]2)CC1 (stereo not drawn),2.22% (inactive),,,
Cc1nnc(SCc2ccc(F)cc2)s1,,-1.22,,2.06 µM (active)
CCCOc1ccc(N2C(=O)CC(N3CCN(c4ccc([N+](=O)[O-])cc4)CC3)C2=O)cc1 (stereo not drawn),,5.5,,2.31 µM (active)
Cc1ccc(-c2nnc(SCC(=O)Nc3nccs3)n2N)cc1,-7.51% (inactive),-14.7,,
O=S(=O)(c1ccc(Cl)cc1)N1CCn2c1nc1ccccc12,,,inactive,
Cc1cccn2c(=O)c3cc(C(N)=S)c(=N)n(CCCN4CCOCC4)c3nc12,11% (inactive),,,
COc1cccc(N2CCN(c3nc(C)cc(=O)[nH]3)CC2)c1,,15.9,inactive,
CCOc1ccc(S(=O)(=O)N2CCC(C(=O)N3CCN(Cc4ccccc4)CC3)CC2)cc1,-20.9% (inactive),-0.232,,
COc1ccc(Nc2cc(C)c3cc([N+](=O)[O-])ccc3n2)cc1,-8.57% (inactive),3.7,,
CCOC(=O)N1CCN(C(=O)CSCC(=O)Nc2nc(-c3ccccc3)cs2)CC1,-4.18% (inactive),-8.7,,
C=CCn1c(SC(C)CC)nc(O)cc1=O (stereo not drawn),,,inactive,
CCN(C(=O)COC(=O)CCOc1ccccc1)c1c(N)n(Cc2ccccc2)c(=O)[nH]c1=O,6.7% (inactive),3.61,,
Cc1ccc(C(=O)Nc2ccc(C(F)(F)F)n(C)c2=O)cc1,9.63% (inactive),11.7,,
NC(=O)NCCCC(=O)O,-6.78% (inactive),-16.4,,
CCN(C(=O)COC(=O)/C=C/c1ccc(OC(F)F)c(OC)c1)C1CCS(=O)(=O)C1 (stereo not drawn),3.68% (inactive),4.02,,
CC1CCCCN1C(=O)Cn1c(=O)n(CCC(=O)NCc2ccco2)c(=O)c2sccc21 (stereo not drawn),10.7% (inactive),-5.81,,
Cc1ccc(N2C(=O)C(Cl)=C(N3CCOCC3)C2=O)c(C)c1,8.98% (inactive),-6.56,,
CC(C)(C)c1ccc(C(=O)N/N=C2\C3CN4CCN(C3)CC2(c2ccccc2)C4)cc1,23.5% (inactive),8.22,,
CCCCNC(=O)/C(C#N)=C/c1cccnc1,,,,20.6 µM (active)
O=C(c1sc(N2CCOCC2)nc1-c1ccccc1)N1CCCCC1,3.96% (inactive),3.25,,
COc1ccc(-c2nc(CS(=O)(=O)CC(=O)NCc3cccc(Br)c3)c(C)o2)cc1,,10.1,,13 µM (active)
N=c1n(CCN2CCCCC2)c2ccccc2n1CC(O)c1ccco1 (stereo not drawn),-2.56% (inactive),15.8,,
